A short description of test [1]: qHTS assay to identify small molecule agonists of the sonic hedgehog signaling (Shh) pathway (AID 1259368).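 Also: NIH/3T3-derived 3T3Gli1-Luc cells carrying a stable Gli1-driven firefly luciferase reporter; series mostly up to about 92 µM; nearly all actives have a fitted effect of over 15% in size.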 In short, it runs like this: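 Hedgehog pathway agonism scored by increased firefly luciferase luminescence in 3T3Gli1-Luc cells treated 24 hr at 37 C; detection used a 30 min room-temperature reagent incubation.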
Test [2] can be described thus: qHTS assay to identify small molecule antagonists of the sonic hedgehog signaling (Shh) pathway (AID 1259369). Also: nearly all actives have a fitted effect of over 45% in size. Also: potency is read from the fitted curve at half-maximal effect. In short, it runs like this: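 NIH/3T3 stable Gli1-Luc clone, 2,000 cells/well, 4hr settle; cpd + conditioned medium 24hr; Luc reagent 30min RT; luminescence.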
(In general: qHTS replaces the single test concentration by a dilution series.)

The target of test [3] is Estrogen receptor beta (Homo sapiens) (UniProt Q92731). The test can be described thus: qHTS assay to identify small molecule agonists of the estrogen receptor beta (ER-beta) signaling pathway (AID 1259377; active = well fitted activation curve with a large enough effect in the signal ratio in the repeat runs, not every such curve was filed as active; the % refers to the signal ratio). In short, it runs like this: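 Beta-lactamase reporter readout: fluorescence of LiveBLAzer B/G FRET substrate after 2 h at room temperature, following 16 h compound treatment of ER-beta-UAS-bla HEK293T cells at 37C in 2% charcoal-stripped FBS medium.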

Test [4] has the same target. The test can be described thus: qHTS assay to identify small molecule antagonists of the estrogen receptor beta (ER-beta) signaling pathway (AID 1259378; active = well fitted inhibition curve with a large enough effect in the signal ratio in the repeat runs, not every such curve was filed as active; the % refers to the signal ratio). In short, it runs like this:
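ER-beta-UAS-bla HEK293T cells in 2% charcoal-stripped FBS medium treated with compound plus 1nM final 17-beta-estradiol for 16 hr at 37C. Beta-lactamase reporter read by FRET substrate fluorescence after 2 hours at room temperature.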

Test [5] can be described thus: qHTS assay to identify small molecule agonists of the androgen receptor (AR) signaling pathway in the presence of an antagonist - cell viability counter screen (AID 1259379; active = well fitted curve in the direction sought with a large enough effect in the repeat runs; an effect the other way counts as inactive or inconclusive;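 also: MDA-kb2 human breast cancer cells carrying an MMTV luciferase reporter; series mostly up to about 92 µM; nearly all actives have a fitted effect of over 25% in size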). In short, it runs like this:
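MDA-kb2 viability measured by CellTiter-Fluor fluorescence in the same wells as the luciferase signal; nilutamide 3.0uM final; 15-point compound titration; 16 hr at 37C.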

The nature of test [6]: qHTS assay to identify small molecule agonists of the estrogen receptor beta (ER-beta) signaling pathway - cell viability counter screen (AID 1259380; active = well fitted curve in the direction sought with a large enough effect in the repeat runs; an effect the other way counts as inactive or inconclusive; also: nearly all actives have a fitted effect of over 30% in size; also: potency is read from the fitted curve at half-maximal effect). In short, it runs like this:
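Measured: luminescence from CellTiter-Glo after 30 min at room temperature, added to wells already read for the LiveBLAzer FRET reporter (2 hr substrate); ER-beta-UAS-bla HEK293T cells had 16 hr compound treatment at 37C, 5% CO2.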

Test [7] can be described thus: qHTS assay to identify small molecule antagonists of the estrogen receptor beta (ER-beta) signaling pathway - cell viability counter screen (AID 1259382; active = well fitted curve in the direction sought with a large enough effect in the repeat runs; an effect the other way counts as inactive or inconclusive; also: series mostly up to about 92 µM; nearly all actives have a fitted effect of over 55% in size). In short, it runs like this:
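Readout: luminescence, CellTiter-Glo, same wells as bla assay. System: ER-beta-UAS-bla GripTite HEK293T, 2% charcoal-stripped FBS. Exposure: compounds plus 1nM 17-beta-estradiol, 16 hr, 37C.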

Test [8] in a line: qHTS assay to identify small molecule agonists or antagonists of the thyroid stimulating hormone receptor (TSHR) signaling pathway - wild type cell line counter screen (AID 1259384). In short, it runs like this: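 Wild-type Hek293 cells, 800/well, 18 h at 37C, then compound with Ro20-1724 for 30 min RT. cAMP by HTRF (cAMP-d2/anti-cAMP cryptate), 1 h RT, fluorescence read. 15 concentrations, triplicates.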

Test [9] has as its target Estrogen receptor (Homo sapiens) (UniProt P03372). The test can be described thus: qHTS assay to identify small molecule agonists of the estrogen receptor alpha (ER-alpha) signaling pathway in the presence of an antagonist (AID 1259383). Also: top concentration of the series differs between compounds; nearly all actives have a fitted effect of over 15% in size. In short, it runs like this: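 Quantitative HTS confirmation: compounds titrated at 15 concentrations onto estrogen-deprived VM7Luc4E2 cells carrying a four-ERE luciferase construct, with ICI-182,780 present at 10.0nM final. Signal is luminescence after 22hr exposure.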

Unmarked numbers belong to inactive results. Results filed as inconclusive are left out. Activity calls are given as the source filed them. Unless noted, calls follow the shape of the full dose curve.

The values that follow come from PubChem BioAssay (Tox21).
% is scaled to controls: 0 for no effect and ±100 for the full control effect.

Sequence of Estrogen receptor (Homo sapiens) (P03372 whole entry, looked up): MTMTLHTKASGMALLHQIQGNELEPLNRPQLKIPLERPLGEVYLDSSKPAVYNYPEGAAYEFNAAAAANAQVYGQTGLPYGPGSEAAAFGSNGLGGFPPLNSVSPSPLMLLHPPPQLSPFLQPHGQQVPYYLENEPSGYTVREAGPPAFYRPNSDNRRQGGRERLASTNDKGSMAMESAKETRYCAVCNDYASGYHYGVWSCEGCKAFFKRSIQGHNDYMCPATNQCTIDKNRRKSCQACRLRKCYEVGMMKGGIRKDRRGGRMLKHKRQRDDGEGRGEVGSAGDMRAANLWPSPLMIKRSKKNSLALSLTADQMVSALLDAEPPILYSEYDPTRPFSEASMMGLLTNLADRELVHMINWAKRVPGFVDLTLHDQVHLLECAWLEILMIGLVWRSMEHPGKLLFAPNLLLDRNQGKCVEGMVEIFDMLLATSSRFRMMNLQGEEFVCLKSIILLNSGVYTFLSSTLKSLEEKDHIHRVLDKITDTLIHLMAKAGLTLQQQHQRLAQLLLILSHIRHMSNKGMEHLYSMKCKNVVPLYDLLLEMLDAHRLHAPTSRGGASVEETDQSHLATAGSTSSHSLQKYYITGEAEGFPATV
Sequence of Estrogen receptor beta (Homo sapiens) (Q92731 whole entry, looked up): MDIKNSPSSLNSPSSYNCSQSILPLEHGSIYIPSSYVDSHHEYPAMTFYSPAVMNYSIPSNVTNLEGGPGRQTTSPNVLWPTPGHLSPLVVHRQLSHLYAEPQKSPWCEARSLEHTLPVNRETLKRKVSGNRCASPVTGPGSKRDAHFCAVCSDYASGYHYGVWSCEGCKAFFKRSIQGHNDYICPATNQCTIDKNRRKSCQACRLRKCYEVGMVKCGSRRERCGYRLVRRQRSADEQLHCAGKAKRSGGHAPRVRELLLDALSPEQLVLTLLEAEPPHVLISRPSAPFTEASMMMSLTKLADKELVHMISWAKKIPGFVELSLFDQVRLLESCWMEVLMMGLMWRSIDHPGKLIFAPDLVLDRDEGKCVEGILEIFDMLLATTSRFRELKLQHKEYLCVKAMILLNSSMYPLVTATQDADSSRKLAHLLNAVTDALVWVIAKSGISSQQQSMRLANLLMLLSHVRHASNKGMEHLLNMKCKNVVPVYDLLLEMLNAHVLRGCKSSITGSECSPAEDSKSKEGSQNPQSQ

Take `NC(=S)Nc1cccc2ccccc12`: the activity change in test [1] was -0.099% [at 8.39 µM, active compounds read high]. For the same compound, in test [2], the activity change, negative = inhibition is 0.0462% [at 8.39 µM]. The activation in [3] was -0.309% [at 8.39 µM]. Besides, the activity, negative = inhibition in test [4] is -5.64% [at 8.39 µM]. Besides, the results for the activity change, negative = cytotoxicity in test [5], in test [6] and in test [7] were -0.514% [at 8.39 µM], -0.0461% [at 8.39 µM] and 8.83% [at 8.39 µM], respectively. The cAMP activity change in test [8] is 4.82% [at 8.39 µM].
As for `Oc1cc(O)c2c(c1)O[C@H](c1ccc(O)c(O)c1)[C@H](O)C2`, the Potency result in test [1], in [2], in test [4], in test [5], in test [6] and in test [7] was “inactive” throughout. Besides, the Potency result in test [9] is “inactive”. In addition, the compound was called inactive in test [3] and in test [8].
`COc1nc(C)nc(N)n1`: the Potency entry in test [1], in test [2], in test [4], in test [5], in test [6] and in test [7] was “inactive” throughout. In addition, the Potency result in test [9] was “inactive”. For the same compound, the result in test [3] and in [8] was inactive.
In the case of `CSc1ccc(C=O)cc1`, the Potency result in test [1], in test [2], in test [4], in test [5], in test [6] and in test [7] was “inactive” throughout. In addition, the result in test [3] and in test [8] was inactive.
Consider `CC(C)COC(=O)C(C)C`, for which the Potency result in [1], in test [2], in [4], in test [5], in [6] and in [7] was “inactive” throughout. In test [9], the Potency entry is “inactive”. Besides, the call in test [3] and in test [8] was inactive.
`N#CCc1ccccc1[N+](=O)[O-]`: the Potency entry in [1], in test [2], in test [4], in test [5], in [6] and in test [7] was “inactive” throughout. Further, the result in test [3] and in test [8] was inactive.
`CCCc1ccccc1O`: the Potency result in [1], in test [2], in test [4], in test [5], in test [6] and in test [7] was “inactive” in each case. For the same compound, the outcome in test [3] and in [8] was inactive.
For `N#CC1(O)CCCCC1`, the Potency entry in test [1], in [4], in test [5], in [6] and in test [7] was “inactive” throughout. In addition, in test [2], the Potency was 12300 nM (active). In addition, the compound was classed as inactive in test [3] and in [8].
As for `O=C(O)C1CCC1`, the Potency result in [1], in test [2], in [4], in [5], in [6] and in test [7] was “inactive” each time. In test [9], the Potency result is “inactive”. For the same compound, the call in test [3] and in [8] was inactive.
In the case of `Cn1cnc2c(=O)[nH]c(N)nc21`, the Potency entry in [1], in [2], in [4], in test [5], in [6] and in [7] was “inactive” each time. Further, the compound was classed as inactive in [3] and in test [8].
As for `CC(C)(O)Cc1ccccc1`, the Potency result in test [1], in test [2], in test [4], in test [5], in [6] and in test [7] was “inactive” throughout. The Potency result in test [9] was “inactive”. In addition, the outcome in test [3] and in test [8] was inactive.
For `C#CC(C)(O)CC(C)C` (configuration not stated), the Potency result in [1], in test [2], in test [4], in test [5], in [6] and in test [7] was “inactive” throughout. In addition, the result in [3] and in test [8] was inactive.
`OC[C@H]1O[C@@H]2O[C@H]3[C@H](O)[C@@H](O)[C@@H](O[C@H]4[C@H](O)[C@@H](O)[C@@H](O[C@H]5[C@H](O)[C@@H](O)[C@@H](O[C@H]6[C@H](O)[C@@H](O)[C@@H](O[C@H]7[C@H](O)[C@@H](O)[C@@H](O[C@H]8[C@H](O)[C@@H](O)[C@@H](O[C@H]9[C@H](O)[C@@H](O)[C@@H](O[C@H]1[C@H](O)[C@H]2O)O[C@@H]9CO)O[C@@H]8CO)O[C@@H]7CO)O[C@@H]6CO)O[C@@H]5CO)O[C@@H]4CO)O[C@@H]3CO`: the Potency entry in [1], in [2], in test [4], in [5], in [6] and in [7] was “inactive” throughout. Also, the outcome in [3] and in test [8] was inactive.
Turning to `CCC(C)(C)C1CCC(OC)CC1` (configuration not stated), the Potency entry in [1], in test [2], in test [4], in test [5], in test [6] and in test [7] was “inactive” each time. Moreover, the Potency entry in test [9] is “inactive”. The call in [3] and in [8] was inactive.
Consider `CCCOc1ccccc1-c1nc2n[nH]nc2c(=O)[nH]1`, for which the Potency entry in test [1], in test [2], in [4], in test [5], in [6] and in test [7] was “inactive” in each case. Besides, the Potency entry in test [9] was “inactive”. The result in test [3] and in test [8] was inactive.
Turning to `CCCCCCC(CCCCCCCCCCC(=O)OCC(COC(C)=O)OC(C)=O)OC(C)=O` (configuration not stated), the Potency entry in test [1], in test [4], in test [5], in test [6], in [7] and in [9] was “inactive” each time. Further, in test [2], the Potency is 1060 nM (active). In addition, the result in test [3] and in test [8] was inactive.
On to `CN(C)C(=O)Nc1ccccc1`, for which the Potency result in [1], in [2], in test [4], in test [5], in test [6] and in test [7] was “inactive” each time. Further, the Potency result in test [9] was “inactive”. Besides, the result in test [3] and in test [8] was inactive.
Regarding `CC1CCN(CCCC(=O)c2ccc(F)cc2)CC1`, the Potency entry in test [1], in [2], in test [4], in [5], in [6] and in test [7] was “inactive” each time. In [9], the Potency result was “inactive”. Further, the compound was called inactive in test [3] and in test [8].
For `Cc1nccn1CC1CCc2c(c3ccccc3n2C)C1=O` (configuration not stated), the Potency entry in test [1], in test [2], in test [4], in test [5], in test [6] and in test [7] was “inactive” in each case. Besides, in test [9], the Potency result was “inactive”. In addition, the outcome in [3] and in [8] was inactive.
Regarding `COC[C@H](c1ccc(C(F)(F)F)cc1)N1CCN(C2(C)CCN(C(=O)c3c(C)ncnc3C)CC2)C[C@H]1C`, the Potency result in test [1], in [2], in test [4], in test [5], in test [7] and in test [9] was “inactive” in each case. In addition, the result in [3] and in test [8] was inactive. Further, in test [6], the Potency was 2660 nM (active).
Regarding `CCc1cc(S(=O)(=O)O)c2cc(C(C)C)cccc1-2`, the Potency result in [1], in [2], in test [4], in [5], in test [6] and in [7] was “inactive” in each case. The Potency entry in [9] is “inactive”. The compound was called inactive in [3] and in test [8].
`C=CCOCC(O)CS(=O)(=O)O` (configuration not stated): the Potency entry in [1], in test [2], in [4], in [5], in test [6] and in test [7] was “inactive” in each case. For the same compound, in test [9], the Potency result is “inactive”. Moreover, the call in [3] and in [8] was inactive.
With `O=C(O)c1cccc(C(=O)O)n1`, the Potency entry in [1], in test [2], in test [4], in test [5], in test [6] and in test [7] was “inactive” throughout. For the same compound, in test [9], the Potency result is “inactive”. The outcome in test [3] and in [8] was inactive.
With `FC(F)(F)C(F)(F)C(F)(F)C(F)(F)C(F)(F)C(F)(F)C(F)(F)C(F)(F)C(F)(F)C(F)(F)F`, the activity change in test [1] is -0.701% [at 8.39 µM, active compounds read high]. Also, in test [2], the activity change, negative = inhibition was -15.5% [at 8.39 µM]. Moreover, the activation in [3] is -4.79% [at 8.39 µM]. In addition, the activity, negative = inhibition in test [4] is 3.92% [at 8.39 µM]. Moreover, the activity change, negative = cytotoxicity was 1.46% [at 8.39 µM] in test [5], -0.929% [at 8.39 µM] in test [6] and -4.55% [at 8.39 µM] in test [7]. The cAMP activity change in test [8] was 1.74% [at 8.39 µM].
